# Compound activity deposited in PubChem by National Center for Advancing Translational Sciences (NCATS).
# p53 reactivation: re-activators of mutant p53; Potency, µM (series often up to 92.2 µM), inactives show at the top dose activity change, positive = activation, usual class: activators; 320,000 compounds, 0.063% hits; H1299 p53-A138V BP100-luciferase reporter, luminescence, 24 h; also: % of control where 0% means no effect; nearly all actives have a fitted effect of over 45% in size
#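 p53-null H1299 cells stably carrying temperature-sensitive p53-A138V and a BP100-luciferase reporter were pinned with compounds (4-point, 1:5 series) and held 24 hrs at 37 deg C. Luminescence was read 10 min after detection reagent.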
# Eya2 inh: blocks the phosphatase activity of human Eya2. Potency, µM (highest dose often 76.9 µM), for the others: at the top dose activity, negative = inhibition, actives largely listed as inhibitors. recombinant Eya2, OMFP fluorescence dephosphorylation (OMFP is methylfluorescein phosphate). O00167. 330,000 compounds, 0.006% hits; also: % is scaled to controls: 0 for no effect and ±100 for the full control effect
#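 Eya2 (0.2 uM) preincubated 10 min at ambient with compound, then OMFP substrate added at 50 uM; 10 min reaction in 50 mM HEPES pH 7.5, 50 mM NaCl, 5 uM MgCl2, 0.05% BSA, 1 mM DTT. Fluorescence read at Ex 485/Em 525 nm.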
# B2AR arrestin: agonists driving beta-arrestin recruitment to human beta2-adrenergic receptor. P07550. beta-arrestin recruitment to beta2AR, cell-based reporter. Potency, µM (doses to about 46.1 µM), for the others: at the highest dose activation, usual class: activators. 330,000 compounds, 0.02% hits. AID 492947;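 also: 0% = DMSO controls and full agonism = EC100 isoproterenol or metaproterenol; nearly all actives have a fitted effect of over 65% in size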
# Target sequence (P07550 whole entry, looked up): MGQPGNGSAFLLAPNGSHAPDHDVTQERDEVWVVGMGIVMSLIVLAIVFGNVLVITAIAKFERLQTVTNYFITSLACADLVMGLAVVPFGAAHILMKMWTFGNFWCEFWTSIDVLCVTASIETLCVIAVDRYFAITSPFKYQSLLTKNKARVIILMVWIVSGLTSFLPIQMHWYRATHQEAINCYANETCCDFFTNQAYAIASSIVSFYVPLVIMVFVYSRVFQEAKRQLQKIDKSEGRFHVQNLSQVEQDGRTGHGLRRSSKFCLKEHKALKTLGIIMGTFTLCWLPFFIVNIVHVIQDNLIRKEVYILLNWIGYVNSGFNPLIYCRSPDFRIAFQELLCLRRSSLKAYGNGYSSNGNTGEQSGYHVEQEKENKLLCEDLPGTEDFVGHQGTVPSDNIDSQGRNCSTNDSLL
# USP2a block: USP2a (human) protease inhibition; Potency, µM (series often up to 38.3 µM), for the others: at the highest dose activity change, negative = inhibition, hits mostly inhibitors; USP2 core, Ub-CHOP2 coupled fluorogenic reporter, 485/531; 330,000 compounds, 0.01% hits; O75604;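 also: plate controls were DMSO wells for no effect and full inhibition by NEM control for full effect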
#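 USP2 core (10nM final) preincubated 30min RT with compound in 20mM Tris-HCl pH 8.0, 2mM CaCl2, 2mM beta-mercaptoethanol, 0.05% CHAPS; 25nM Ub-CHOP2 plus 25nM reporter substrate added, fluorescence (Ex485/Em531) read after 60min.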
# Chronic BCR inh: inhibitors of chronic active B-cell receptor signaling; ABC-DLBCL IkBa-CBG/CBR reporter, luminescence ratio, 4 h; Potency, µM (top dose mostly 46.1 µM), for the others: at the top dose activity change, negative = inhibition, usual class: inhibitors; AID 493014; 340,000 compounds, 0.05% hits; active = well fitted inhibition curve with a large enough effect in the signal ratio, with a control signal flat, not every such curve was filed as active; inconclusive = small, poorly fitted or top-dose-only effect, or effect the other way, or a change in a side signal; the % refers to the signal ratio;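 also: plate controls were basal doxycycline-induced cells for no effect and cells given 10 µM MG132 for full effect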
#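 Compounds up to 46 uM were incubated four hours with TMD8 cells whose green CBG68 luciferase is fused to IkappaBalpha; red CBR luminescence normalised the signal, and concentration-effect curves were fitted to fusion, red and ratio data.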
# * = called active by the depositor; ? = inconclusive; . = not tested or not shown; [ ] = remark or other dose. A selection: hits, their analogues and other compounds. The true share with any hit is near 0.15%. Unless noted, calls follow the shape of the dose curve; as a rule, active = well fitted curve in the direction sought with a large enough effect; inconclusive = small, poorly fitted or top-dose-only effect, or another doubt; inactive = no such curve, though single readings can be large; an effect the other way counts as inactive or inconclusive. Potency is read from the fitted curve at half-maximal effect.
SMILES,p53 reactivation,Eya2 inh,B2AR arrestin,USP2a block,Chronic BCR inh
Cc1ccc(/C=C/C(=O)c2ccc(O)cc2)cc1,11.2µM*,-22.6%,0.4%,6.9%,?
O=C(N/N=C/C1CC=CCC1)c1ccc(Cl)cc1O (centres undefined),31.6µM*,4.0%,-0.1%,0.9%,?
c1ccc(N2CC3CCc4ccccc4C3=N2)cc1 (centres undefined),44.7µM*,8.8%,-0.2%,1.2%,?
O=C(N/N=C/c1ccc2c(c1)OCO2)c1ccc(Br)o1,3.16µM*,4.6%,-0.2%,-0.6%,?
COc1ccc(CNC(=O)Cc2ccc(NC(=O)C3=C(C)OCCS3)cc2)cc1,?,5.2%,0.1%,2.5%,20µM*
COc1ccc(OC)c(Nc2c3ccccc3nc3ccccc23)c1,-6.0%,-0.3%,-0.3%,-3.5%,?
Oc1c(CN2CCOCC2)cc(COCc2ccccc2)c2cccnc12,?,-1.5%,5.8µM*,0.4%,?
Cc1ccc(Cn2c(CN3CCC(C(=O)NCCc4ccccc4)CC3)cc3ccccc32)cc1,.,.,.,.,0.3%
CCOC(=O)c1ccc(N/C=C/C(=O)c2ccco2)cc1,16.9%,-0.8%,3.1%,2.4%,-2.2%
CC(=O)NC(c1ccco1)c1cc(Br)c2cccnc2c1O (centres undefined),.,13.7%,?,-0.4%,?
CCOC(=O)c1ccccc1NC(=O)Cc1c(C(=O)O)c(C)cn1C,.,.,.,.,-10.6%
O=C(N/N=C/c1ccc2c(c1)OCO2)c1ccccn1,-4.7%,-6.7%,-1.8%,2.7%,?
Oc1ccc(Cl)cc1C1=NNC(c2ccc(Cl)cc2)C1 (centres undefined),28.2µM*,-8.1%,-0.1%,0.1%,13.1%
O=C(NCC(c1ccco1)N1CCc2ccccc21)C(=O)Nc1ccccc1F (centres undefined),1.8%,2.3%,0.0%,-1.4%,-4.9%
CCCC(=O)c1ccc(N2CCCCCC2)c(F)c1,39.8µM*,-7.1%,-1.1%,2.3%,-2.0%
Cc1ccc(/C=C/C(=O)c2ccccc2)cc1,?,-4.2%,-0.1%,6.3%,?
O=C(CSc1nc2ccccc2c(=O)n1-c1ccc(F)cc1)Nc1cc(S(=O)(=O)N2CCOCC2)ccc1Cl,0.2%,-2.9%,16.4µM*,0.1%,?
CCN(Cc1cc(=O)oc2cc(C)ccc12)c1ccccc1,-43.4%,-23.4%,?,1.0%,5.3%
Oc1c(C(c2ccc(F)cc2)N2CCCC2)sc2nc(-c3ccco3)nn12 (centres undefined),.,.,.,.,-15.0%
O=Cc1ccc(O)c2ncccc12,28.1%,2.5%,6.31µM*,0.4%,?
COc1ccc(OC)c(Nc2c3c(nc4ccccc24)CCC3)c1,7.2%,0.8%,0.5%,-1.9%,15.8µM*
COc1ccc(S(=O)(=O)Nc2ccccc2OC)cc1NC(=O)c1cc2ccccc2oc1=O,22.4µM*,-8.5%,-0.7%,2.4%,?
CCc1ccc(-c2csc(NC(=O)Oc3ccccc3)n2)cc1,14.1µM*,-4.5%,-1.0%,1.6%,?
Cc1cc2c(c(=O)n1-c1ccccc1)C1O[C@](c3ccsc3)(Cc3ccccc31)O2,.,-6.3%[15.4 µM],-0.4%[9.22 µM],-1.2%[7.66 µM],-1.8%[9.22 µM]
COc1cc2c(c(OC)c1OC)-c1ccc(NC(=O)c3ccccc3)c(=O)cc1[C@@H](NC(C)=O)CC2,12.6%,-9.8%,0.0%,0.7%,22.4µM*
SMILES,p53 reactivation,Eya2 inh,B2AR arrestin,USP2a block,Chronic BCR inh
O=C1OCC2OC(O)C(O)C(O)C2OC(=O)c2cc(O)c(O)c(O)c2-c2c(O)c(O)c3oc(=O)c4c(c(O)c(O)c5oc(=O)c2c3c54)-c2c1cc(O)c(O)c2O (centres undefined),-1.5%,1.6%,-0.5%,0.501µM*,0.1%
CCOC(=O)c1cc(-c2ccc(OC)cc2)n(CCC(=O)NCc2ccc(OC)cc2)c1C,.,.,.,.,6.9%
O=C1C=C(NC2CCCC2)CC(c2ccccc2)C1 (centres undefined),1.7%,-22.7%,3.55µM*,1.3%,-4.2%
N=C1C(c2nc3ccccc3c(=O)[nH]2)=C(O)CN1CCc1ccccc1,-5.0%,2.6%,0.2%,0.794µM*,16.5%
COCCNC(=O)/C(C#N)=C/c1cccc(/C=C(\C#N)C(=O)NCCOC)c1,-24.2%,-8.0%,11.0%,1.3%,14.6µM*
COc1ccccc1-c1c(C)nn2c(N3CCN(c4cccc(Cl)c4)CC3)cc(C)nc12,.,.,.,.,-2.6%
Cn1c(=S)c2[nH]c(SCCN3CCCC3)nc2n(C)c1=O,-1.3%,-22.1%,15.8µM*,0.6%,11.2µM*
CCOc1ccc(NC(=O)CSc2nc3ccsc3c(=O)n2C(C)CC)cc1 (centres undefined),.,.,.,.,-14.1%
Nc1[nH]nc2nc3ccccc3cc12,8.1%,7.3%,0.2%,-3.6%,?
O=c1cc(-c2ccccc2F)[nH]c2cc3c(cc12)OCO3,.,5.1%,.,.,.
CN1Cc2sccc2C(c2ccc(O)c(O)c2)C1 (centres undefined),.,3.2%,.,.,.
O=C(CCNc1ccc(Cl)cc1)c1cccs1,15.8µM*,-0.5%,-0.6%,0.9%,-5.7%
CC(C)(NC(=O)NC(CO)c1ccccc1)c1cccc(C(C)(C)NC(=O)NC(CO)c2ccccc2)c1 (centres undefined),-1.9%,16.7%,6.51µM*,-0.6%,?
CC(=O)NC(c1cc(F)c2cccnc2c1O)C(C)C (centres undefined),.,-0.8%,-0.2%,-0.9%,-24.8%
C/C(NC(=O)c1ccccc1F)=C1\C(=O)C[C@@H]2[C@H]1C2(C)C,12.6µM*,-6.1%,0.0%,-1.8%,9.9%
CCOc1ccc(-c2nc(CSCC(=O)NCc3ccc(Cl)cc3)c(C)o2)cc1,.,.,.,.,0.3%
CCOc1ccccc1NC(=O)CCC(=O)Nc1ccccc1OCC,-2.7%,9.0%,-0.1%,1.9%,?
COc1ccc(/C=C/C(=O)O)cc1,1.4%,12.2%,-1.5%,1.4%,3.4%
Cc1nn(-c2nc3ccccc3s2)c(C)c1Oc1ccccc1O,12.6µM*,-0.8%,-0.2%,0.5%,?
CCCCCCCCCCCCCCCCCCOC[C@H](COP(=O)([O-])OCC[N+](C)(C)C)OC,.,25.1µM*,.,.,.
O=C(Oc1c(Cl)cc(Cl)c2cccnc12)c1cccc([N+](=O)[O-])c1,?,-4.1%,3.7%,3.9%,20.6µM*
COC(=O)c1ccc(-n2c(C)cc(C(=O)CSc3cccc[n+]3[O-])c2C)cc1,-5.8%,3.9%,0.1%,-0.6%,0.3%
O=C(Cc1sc(Nc2ccccc2)nc1-c1ccccc1)NCc1ccccc1,39.8µM*,-1.4%,3.1%,-6.3%,10.1%
Cc1nn(CCC(=O)NNC(=S)NCC(C)C)c(C)c1Br,1.6%,0.0%,8.9%,5.4%,16.4µM*
Cc1ccc(C)c(N(C)S(=O)(=O)c2ccc3[nH]cc(C(=O)NC4CCCC4)c(=O)c3c2)c1,.,.,.,.,19.2%
O=C(Nc1ccccc1F)c1ccc(O)c2ncccc12,.,-4.3%,10.6%,3.1%,?
